Consider 9 molecules from PubChem BioAssay (NCATS).

Assay [1] can be described thus: Quantitative High-Throughput drug screen in 47 multiple myeloma cell lines against the NCATS MIPE library collection: OCIMY7_PLB cell viability assay (AID 1918987). Further: nearly all actives have a fitted effect of over 65% in size. Further: potency means the concentration at half of the fitted maximal effect. In outline: (§1)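 500 cells/well; MIPE 4.0 drugs pin-transferred; 48 h, 37C, 5% CO2. CellTiter-Glo, 5 min RT, luminescence. Controls: DMSO 100%, media 0%.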
Assay [2] is described as follows: Quantitative High-Throughput drug screen in 47 multiple myeloma cell lines against the NCATS MIPE library collection: OPM1_PLB cell viability assay (AID 1918989). Further: nearly all actives have a fitted effect of over 40% in size. Further: potency means the concentration at half of the fitted maximal effect. The procedure, abridged:
as §1

Assay [3] is described as follows: Quantitative High-Throughput drug screen in 47 multiple myeloma cell lines against the NCATS MIPE library collection: U266_ATCC cell viability assay (AID 1919864). Further: nearly all actives have a fitted effect of over 35% in size. Further: potency means the concentration at half of the fitted maximal effect.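 On viability (% of DMSO control): 0% = media-only wells without cells and 100% = DMSO-only wells.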 The procedure, abridged:
as §1

Assay [4] in a line: Quantitative High-Throughput drug screen in 47 multiple myeloma cell lines against the NCATS MIPE library collection: XG6_PLB cell viability assay (AID 1919865). Further: nearly all actives have a fitted effect of over 40% in size. Further: potency means the concentration at half of the fitted maximal effect. In outline:
as §1

Assay [5] in a line: Quantitative High-Throughput drug screen in 47 multiple myeloma cell lines against the NCATS MIPE library collection: XG1_PLB cell viability assay (AID 1919866). Further: nearly all actives have a fitted effect of over 35% in size. Further: potency means the concentration at half of the fitted maximal effect. The procedure, abridged: as §1
Assay [6] in a line: Quantitative High-Throughput drug screen in 47 multiple myeloma cell lines against the NCATS MIPE library collection: VP6_DJ cell viability assay (AID 1919867). Further: nearly all actives have a fitted effect of over 40% in size. Further: potency means the concentration at half of the fitted maximal effect. In outline: as §1
The nature of assay [7]: Quantitative High-Throughput drug screen in 47 multiple myeloma cell lines against the NCATS MIPE library collection: PE2_PLB cell viability assay (AID 1919869). Further: nearly all actives have a fitted effect of over 35% in size. Further: potency means the concentration at half of the fitted maximal effect. In outline: as §1
A short description of assay [8]: Quantitative High-Throughput drug screen in 47 multiple myeloma cell lines against the NCATS MIPE library collection: PCM6_Riken cell viability assay (AID 1919870). Further: nearly all actives have a fitted effect of over 30% in size. Further: potency means the concentration at half of the fitted maximal effect. The procedure, abridged: as §1
Assay [9] in a line: Quantitative High-Throughput drug screen in 47 multiple myeloma cell lines against the NCATS MIPE library collection: RPMI8226_ATCC cell viability assay (AID 1919871). Further: nearly all actives have a fitted effect of over 30% in size. Further: potency means the concentration at half of the fitted maximal effect. In outline:
as §1

Assay [10] in a line: Quantitative High-Throughput drug screen in 47 multiple myeloma cell lines against the NCATS MIPE library collection: KMS11_JCRBsus cell viability assay (AID 1919873). Further: nearly all actives have a fitted effect of over 50% in size. Further: potency means the concentration at half of the fitted maximal effect. The procedure, abridged:
as §1

Assay [11] is described as follows: Quantitative High-Throughput drug screen in 47 multiple myeloma cell lines against the NCATS MIPE library collection: KMS28BM_JCRB cell viability assay (AID 1919874). Further: nearly all actives have a fitted effect of over 35% in size. Further: potency means the concentration at half of the fitted maximal effect. In outline: as §1
Assay [12] in a line: qHTS drug screen for cell cycle checkpoint inhibitors in PARPi-resistant BRCA-mutant ovarian cancer cell lines. (AID 1963452; calls by dose curve; further: potency means the concentration at half of the fitted maximal effect). To be noted: PEO1/OlaR viability, CellTiter-Glo luminescence, 96 h; for Z-AUC: stronger effect = lower value. In outline: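 PEO1, PEO4 and PEO1/OlaR ovarian cancer cells, 600 per well, exposed 96 h at 37C to a dilution series. Viability read by CellTiter-Glo luminescence, normalized to DMSO and empty wells; activity summarized as Z-AUC.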

A short description of assay [13]: qHTS profiling for inhibitors of Plasmodium falciparum proliferation (AID 504749). Further: potency means the concentration at half of the fitted maximal effect.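 On activity, negative = inhibition: 0% = DMSO vehicle and full inhibition = artemisinin control.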 On all read-outs here: nearly all actives have a fitted effect of over 60% in size. The conditions noted are these: P. falciparum in erythrocytes, SYBR Green DNA, 72 h; for activity, negative = inhibition: at 28.7 µM (top of the series). The procedure, abridged: (§2)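 SYBR Green fluorescence (ex 485 nm, em 535 nm) reports parasite DNA after 72 h compound exposure of infected red cells at 0.3% parasitemia, 2.5% hematocrit; signal normalized to 0.29 uM artemisinin and vehicle wells.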

The subject of assay [14] is 3D7. Described as above. To be noted: P. falciparum in erythrocytes, SYBR Green DNA, 72 h; series mostly up to 28.7 µM. In outline:
as §2

A short description of assay [15]: Quantitative High-Throughput drug screen in 47 multiple myeloma cell lines against the NCATS MIPE library collection: SKMM1_PLB cell viability assay (AID 1919863). Further: nearly all actives have a fitted effect of over 35% in size. The conditions noted are these: SKMM1 myeloma viability, CellTiter-Glo ATP, 48 h; viability: stronger effect = lower value. In outline:
as §1

Assay [16] can be described thus: Quantitative High-Throughput drug screen in 47 multiple myeloma cell lines against the NCATS MIPE library collection: OPM2_DSMZ cell viability assay (AID 1919872). Further: nearly all actives have a fitted effect of over 30% in size. Further: potency means the concentration at half of the fitted maximal effect. The procedure, abridged:
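Viability readout: CellTiter-Glo luminescence following 5 min room-temperature incubation with reagent. Prior exposure: 48 h, 37C, humidified 5% CO2, 500 cells per well.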

A short description of assay [17]: Quantitative High-Throughput drug screen in 47 multiple myeloma cell lines against the NCATS MIPE library collection: OCIMY5_PLB cell viability assay (AID 1918988). Further: nearly all actives have a fitted effect of over 65% in size. Further: potency means the concentration at half of the fitted maximal effect. The procedure, abridged: as §1
Assay [18] is described as follows: qHTS for identification of novel therapeutic agents for treatment of microphthalmiaassociated transcription factor (MiT) renal cell carcinoma (RCC) (AID 1963991).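 Further: curves scaled with 100% = DMSO viability and 0% = empty wells.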 To be noted: CellTiter-Glo, 48 h, stronger effect = lower value. The procedure, abridged:
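UOK109/UOK124/UOK145 (TFE3 fusions, three partners); 500 cells/well; MIPE v4.0, 1912 cpds, 11 conc.; 48 h, 37 C; CellTiter-Glo, 15 min RT; lum. Norm.: DMSO 100%, empty 0%.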

Assay [19] in a line: Quantitative High-Throughput drug screen in 47 multiple myeloma cell lines against the NCATS MIPE library collection: UTMC2_PLB cell viability assay (AID 1919868). Further: potency means the concentration at half of the fitted maximal effect; nearly all actives have a fitted effect of over 55% in size. The conditions noted are these: CellTiter-Glo ATP luminescence, 48 h; viability (% of DMSO control): at 45.8 µM (top of the series) unless noted. The procedure, abridged: as §1
Setting [20] is: measured here: PEO1 parental Z-AUC.
The mark [21] stands for this setting: TFE3-RCC UOK109 viability, measured here: UOK109 Z-AUC.
The mark [22] stands for this setting: TFE3-RCC viability, measured here: UOK124 Z-AUC.
[23] abbreviates: TFE3-RCC viability, measured here: UOK145 Z-AUC.

Values joined by “and” are separate entries in the source; they are usually repeats but may differ in a detail not shown here. Equal values may be shown once. Results filed as inconclusive are left out. Active and inactive are the calls of the source. Unless noted, the call rests on the fitted dose curve; in most records, active means well fitted curve in the direction sought with a large enough effect; inconclusive means small, poorly fitted or top-dose-only effect, or another doubt; inactive means no such curve, though single readings can be large; an effect the other way counts as inactive or inconclusive.

As to `COc1cc(C(=O)NS(=O)(=O)c2ccccc2C)ccc1Cc1cn(C)c2ccc(NC(=O)OC3CCCC3)cc12`, the Potency was 14.8 µM (active) in assay [1]; 7.43 µM (active) in assay [2]; 18.7 µM (active) in assay [3]; 14.8 µM (active) in [4]; 11.8 µM (active) in [5]; 16.6 µM (active) in [6]. Besides, the Potency in [7] was 13.2 µM (active); in assay [8] it was 13.2 µM (active); in assay [9], 20.9 µM (active); in assay [10], 7.43 µM (active); in assay [11], 16.6 µM (active). Also, the results for the Z-AUC in assay [12], in [12] (setting [20]) and in [12] (measured here: PEO4 Z-AUC) were 1.83 (inactive), 1.16 and 1.3, respectively. Also, the activity, negative = inhibition in [13] (parasite line A) was -4.29% (inactive). Further, the Potency entry in [14] was “inactive”.

As for `CCNC(=O)Nc1ccc2ncc(Nc3ccc(C)cc3)nc2n1`, the Potency in [2] was 7.43 µM (active); in assay [5], 0.332 µM (active); in assay [6] it was 0.662 µM (active); in assay [7], 3.72 µM (active); in assay [8], 0.935 µM (active); in assay [10] it was 18.7 µM (active). In [15], the viability is 139% (inactive). Also, the Potency result in assay [16] is “inactive”.

Turning to `Cc1ccc(CN2CCNCC2)cc1NC(=O)CNc1ccc(F)c(F)c1`, the Potency in [3] is 29.6 µM (active). Besides, the Potency result in assay [7], in [8], in assay [9] and in [16] was “inactive” throughout. Also, the results for the Z-AUC in [12], in [12] (setting [20]) and in [12] (measured here: PEO4 Z-AUC) were -0.297 (inactive), -0.179 and -0.154, respectively.

On to `Nc1ccn([C@@H]2CS[C@H](CO)O2)c(=O)n1`, for which the Potency entry in assay [17], in [2], in assay [9], in assay [16], in assay [11] and in assay [14] was “inactive” in each case. In assay [15], the viability is 127% (inactive). The values for the Z-AUC in assay [12], in assay [12] (setting [20]) and in [12] (measured here: PEO4 Z-AUC) were -0.72 (inactive), -0.233 and -0.547, respectively. For the same molecule, the values for the z-score in [18] (setting [21]), in assay [18] (setting [22]) and in assay [18] (setting [23]) were -0.159, 0.923 and 0.391, respectively. Further, the activity, negative = inhibition in assay [13] (parasite line A) is 3.35% (inactive) and 3.28% (inactive); in assay [13] (parasite line B) it was 12% (inactive) and -4.61% (inactive).

Consider `CCCCCCCCCC(=O)N[C@@H](Cc1c[nH]c2ccccc12)C(=O)N[C@H](CC(N)=O)C(=O)N[C@@H](CC(=O)O)C(=O)N[C@@H]1C(=O)NCC(=O)N[C@@H](CCCN)C(=O)N[C@@H](CC(=O)O)C(=O)N[C@H](C)C(=O)N[C@@H](CC(=O)O)C(=O)NCC(=O)N[C@H](CO)C(=O)N[C@@H]([C@@H](C)CC(=O)O)C(=O)N[C@@H](CC(=O)c2ccccc2N)C(=O)O[C@@H]1C`, for which the Potency entry in assay [17], in assay [4], in assay [5], in assay [7], in assay [9] and in assay [16] was “inactive” each time. Moreover, the Potency result in assay [10] and in assay [11] was “inactive” throughout. In [15], the viability was 145% (inactive). The Z-AUC was -0.7 (inactive) in assay [12], -0.476 in assay [12] (setting [20]) and -0.85 in [12] (measured here: PEO4 Z-AUC).

On to `COC(=O)C1=C(C)NC(C)=C(C(=O)OCCN2CCN(C(c3ccccc3)c3ccccc3)CC2)C1c1cccc([N+](=O)[O-])c1` (stereo not given), for which the Potency result in assay [1], in [2], in assay [3], in [5], in assay [7] and in assay [8] was “inactive” in each case. Further, the Potency entry in assay [9], in [16], in assay [10] and in assay [11] was “inactive” in each case. Also, the viability in assay [15] is 126% (inactive). Also, the Potency in assay [6] was 4.18 µM (active); in assay [13] (parasite line A), 3.16 µM (active); in assay [13] (parasite line B), 3.98 µM (active). For the same molecule, the Z-AUC in [12] was -0.27 (inactive); in assay [12] (setting [20]), -0.345; in [12] (measured here: PEO4 Z-AUC), 0.196. For the same molecule, the z-score in assay [18] (setting [21]) was 0.729; in assay [18] (setting [22]) it was 0.516; in assay [18] (setting [23]) it was -0.011.

As to `C[C@@H]1COC(Nc2ccc3ncnc(Nc4ccc(OCc5nccs5)c(Cl)c4)c3c2)=N1`, the Potency was 2.96 µM (active) in [17]; 16.6 µM (active) in assay [2]; 18.7 µM (active) in assay [3]; 0.0372 µM (active) in [4]; 0.105 µM (active) in assay [5]; 3.72 µM (active) in assay [6]. Also, the Potency in [19] was 2.96 µM (active); in assay [7], 4.18 µM (active); in assay [8], 2.96 µM (active); in assay [9], 33.2 µM (active); in assay [16] it was 26.4 µM (active); in assay [10], 18.7 µM (active). The Potency in [12] is 13.8 µM (active). Moreover, the figures for the Z-AUC in [12] (setting [20]) and in assay [12] (measured here: PEO4 Z-AUC) were -1.34 and -1.07, respectively.

With `O=C(c1cncc(Br)c1)N1CCC(N2CCCC2)CC1`, the Potency result in assay [1], in assay [3], in [4], in [5], in assay [6] and in assay [7] was “inactive” each time. The Potency entry in assay [16], in assay [10] and in assay [11] was “inactive” in each case. For the same molecule, the Z-AUC in [12] was -0.226 (inactive); in assay [12] (setting [20]) it was -0.235; in [12] (measured here: PEO4 Z-AUC), 0.232. Moreover, the z-score in [18] (setting [21]) was 0.796; in [18] (setting [22]) it was 0.785; in [18] (setting [23]) it was 0.752.

Regarding `CC(=O)SC[C@@H](C)C(=O)N1CCC[C@H]1C(=O)N[C@@H](Cc1ccccc1)C(=O)O`, the Potency result in assay [1], in assay [2], in assay [5], in assay [7], in assay [8] and in assay [10] was “inactive” each time. The Potency result in assay [11] is “inactive”. Further, the viability in assay [15] is 151% (inactive). The Z-AUC is 0.0192 (inactive) in [12], -0.242 in assay [12] (setting [20]) and -0.303 in [12] (measured here: PEO4 Z-AUC).
